# Measurements: the supplement of paper PMC3334620
# Whole data set: some 33,000 sequences, median “E-score (-0.5 to 0.5)” near -8e-05, cut for the highest 2% near 0.23. The entries come from a sample that favours the highest values as a whole.
# Target: T1, Nrg2 (UniProt P38082)
# T1 sequence: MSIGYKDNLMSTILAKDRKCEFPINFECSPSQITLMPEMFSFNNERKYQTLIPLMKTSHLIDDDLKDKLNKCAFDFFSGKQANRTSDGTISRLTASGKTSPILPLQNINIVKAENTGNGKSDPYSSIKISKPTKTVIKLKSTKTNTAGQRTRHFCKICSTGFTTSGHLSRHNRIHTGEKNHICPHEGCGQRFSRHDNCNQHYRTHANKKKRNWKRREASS
# Experiment: PBM E-score (8-mer binding enrichment) (E-score (-0.5 to 0.5)); higher = stronger / more preferred TF binding
# Conditions: protein concentration: 100 nM; construct: GST-full length
# Method: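 Universal 'all 10-mer' protein binding microarrays (Agilent AMADID 015681) probed with GST-tagged S. cerevisiae TFs (full-length or DBD) made by in vitro transcription/translation (PURExpress), about 100-200 nM. Bound TF was detected with fluorescent anti-GST. Each ungapped 8-mer (which stands for itself and its reverse complement) is scored by the PBM enrichment score (E-score), a modified Wilcoxon-Mann-Whitney statistic from -0.5 to +0.5, computed with the Universal PBM Analysis Suite. Scale: above 0.35 generally sequence-specific binding.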
row,Sequence,PBM E-score
1,AGACCGTA,-0.242
2,ATGGTGTA,-0.0203
3,ACGGCGCG,0.214
4,AGGGGTCA,0.128
5,CTTCGAAC,0.108
6,AAGACTCA,-0.249
7,ACGGAAAC,-0.0771
8,TCCAGAAA,0.0185
9,ACTTCGAC,-0.0444
10,AAAAATAT,0.101
11,AAGAGCAT,-0.0179
12,AACGCGAA,0.249
13,AAGCGGAA,-0.0181
14,TAACGTCA,0.0193
15,AACCTTGC,-0.0724
16,GACAATAA,0.218
17,AACTGTCC,-0.0683
18,AATGCAAA,0.244
19,CAGGTCCA,0.0188
20,ATATCAAT,0.212
21,GCTTCTCA,0.00982
22,ACCCTGCT,0.0589
23,TGGGCCCA,0.306
24,ACCCTTCT,-0.104
25,ATAATACG,0.18

row,Sequence,PBM E-score
1,CCTGGGTA,-0.159
2,GAACCCCA,0.26
3,GCAGGGGA,-0.192
4,AGGGTTCA,0.281
5,CGTCAGGA,-0.112
6,CATCATTC,0.0606
7,AGAGGGAC,-0.0381
8,ATAACCCA,-0.0462
9,CAAATGCC,-0.0811
10,CCAGACAG,-0.00394
11,AAACAAAT,0.235
12,GTAAACAC,-0.0176
13,AGTCAGTC,-0.127
14,ATATGATA,0.249
15,ACCCTGCG,0.254
16,CATCGAAA,0.0505
17,CCTTCACC,-0.0756
18,AAAAGGGC,0.12
19,AAATTATA,0.175
20,TCAACACA,0.235
21,GTTATAAA,0.0259
22,CTTGATAA,0.147
23,CTATATAA,0.0499
24,AAATTGGG,0.0734
25,GGGTAGGA,-0.0916

row,Sequence,PBM E-score
1,AATGGAAC,0.108
2,GGACGTCA,0.00109
3,AGTACTAC,0.118
4,ACGCGATA,0.0412
5,TGTGAGAA,0.183
6,AGCTAGCC,-0.0348
7,AGATCAAC,0.07
8,AAATTGCT,-0.0593
9,AGAGTTGA,-0.073
10,AACCGCGG,0.182
11,AAGTTGGA,0.134
12,ATTGTCGG,0.247
13,ACTTGAAA,-0.108
14,AAACCGAT,-0.137
15,ATTCGGTA,0.074
16,CGAAATCA,0.244
17,ACTACTAT,0.27
18,ATGGAATG,-0.0148
19,ACACGTCC,-0.254
20,AAGGGGTG,-0.00477
21,CATGAACC,0.233
22,GAACACTA,0.0307
23,ACACTTCA,0.103
24,CCTAAGGC,-0.191
25,AACATAAG,0.246

row,Sequence,PBM E-score
1,CCGAAACA,0.102
2,AATGCGCA,0.296
3,GTGACAAC,0.112
4,TATATAAA,0.2
5,AATCGAGG,0.248
6,ATTATTCG,0.295
7,GTAGTGGA,0.152
8,CAGCGCGC,0.21
9,GAGTAGGC,-0.0622
10,TTTATAAA,0.245
11,TCAGACAA,0.0781
12,GGTAACGA,-0.00769
13,ACCCCTCA,0.0629
14,ATATTATG,0.304
15,GTCAGGCA,-0.108
16,GATTAGAA,0.0967
17,TATGCAAA,-0.0899
18,GACTCCCA,-0.248
19,ATCCCGCA,0.08
20,AACAGTGA,-0.0365
21,CATAAGAA,0.254
22,GTCGCGAA,0.125
23,GAATATTC,0.24
24,AATCGAAA,0.0902
25,AGTCTTTC,-0.0294

row,Sequence,PBM E-score
1,GTCACGCA,0.0867
2,CGAGTTCC,0.0649
3,CTAAATGA,0.0289
4,AGGCTGAG,-0.0549
5,TCTCGCAA,-0.0499
6,ACCTATAA,-0.112
7,AGCGTTAT,-0.0753
8,AAAAATTG,-0.095
9,CGTCACAC,-0.0186
10,ATAATCCG,0.0659
11,CTTTACTA,0.26
12,GAGCAAGA,-0.00443
13,CCCGCATA,0.168
14,GTGCCAAA,-0.0122
15,ACTATGAG,-0.0885
16,AGCGCACA,0.137
17,CCCAGCAA,0.0725
18,CGCCCTAA,-0.171
19,AAGGGTAC,0.165
20,CTATCAAG,0.0817
21,AGGGTGCG,0.0103
22,CGTCGGTC,0.00408
23,AACCGCAA,0.185
24,ACCTATAT,0.236
25,AGGGCCCT,0.432

row,Sequence,PBM E-score
1,ATAGTAAA,0.203
2,GTGCTGTA,-0.0149
3,CCCTGGAG,0.05
4,TCCATCGA,-0.021
5,GTTCGAAC,0.233
6,GTATATAC,0.0119
7,GCAACGAA,0.187
8,ACTAGTGG,0.123
9,ATTGGCCA,0.171
10,ATTCGGGA,0.0112
11,AATTCTAC,0.231
12,AAATTCGA,-0.0488
13,GGAAATCA,-0.049
14,CAGTGAAG,-0.0253
15,CCAAAAAA,0.18
16,GTTTAATA,0.198
17,ATATTAAT,0.286
18,GCTGCACC,-0.0621
19,CTTGTGCC,-0.222
20,ATAATCAT,0.235
21,GTTGGTCA,0.229
22,ATCCCTCG,0.0848
23,GAATTCGC,0.141
24,ATTAATGA,0.235
25,CAGTAATA,0.161

row,Sequence,PBM E-score
1,GCTCGACC,-0.0125
2,ACATAATC,0.193
3,CCTTGCAG,-0.0165
4,CATACTGA,0.135
5,GATTAAAA,0.157
6,ATTGGAGG,-0.149
7,GCTCAGCA,-0.133
8,ATAACTAA,0.0389
9,AATTCAGT,-0.0207
10,ATTAAAAG,0.103
11,TAAAACTA,0.0863
12,TATACTGA,0.261
13,AAGGGGTC,0.239
14,CGAACTGC,-0.0594
15,CTTACCCA,0.0294
16,GCTATCTA,-0.0754
17,CCACCAGA,0.0154
18,ATTCTTTA,-0.0742
19,ATCGCATG,0.188
20,CAATATTA,0.154
21,AGCCCTAG,-0.16
22,CCGGGAAC,-0.00517
